Measured values reported in PubChem BioAssay (NCI).
About 79,000 compounds went through this panel and 15% of them were active in at least one assay; those are over-represented in the sample as a whole. Active and inactive are the calls of the source. Rule as the data show it: active = growth inhibition above about 70%; inactive = the rest.

Experiments:
[1] = NCI Yeast Anticancer Drug Screen. Data for the rad52 strain (AID 147);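 also: 0% = growth of vehicle-treated control cultures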; conditions: S. cerevisiae rad52 mutant growth inhibition, active compounds read high
How it was run: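 Yeast strain carrying a DNA damage repair alteration was exposed to test compounds. Growth inhibition was measured relative to vehicle-treated controls.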

[2] = NCI Yeast Anticancer Drug Screen. Data for the wt1 strain (AID 149);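 also: 0% = growth of vehicle-treated wt1 cultures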; conditions: S. cerevisiae wt1 strain (SPY 50644) growth inhibition, active compounds read high
How it was run: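 Growth inhibition read against vehicle controls after compound exposure of the wt1 yeast strain.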

[3] = NCI Yeast Anticancer Drug Screen. Data for the rad50EPP+ strain (AID 151);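 also: 0% = growth of vehicle-treated control cultures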; conditions: S. cerevisiae rad50 mutant strain, active compounds read high
How it was run: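 Yeast strain carrying rad50 alteration (rad50EPP+) exposed to compounds; growth inhibition measured relative to vehicle-treated controls.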

[4] = NCI Yeast Anticancer Drug Screen. Data for the rad50 strain (AID 155);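 also: 0% = growth of vehicle-only cultures of the same strain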; conditions: S. cerevisiae rad50 strain growth inhibition, active compounds read high
How it was run: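 Readout: growth inhibition relative to vehicle-treated cultures. Compound exposure was carried out in a genetically defined yeast strain deficient in DNA damage repair.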

[5] = NCI Yeast Anticancer Drug Screen. Data for the mec2-1 strain (AID 157); conditions: S. cerevisiae mec2-1 strain, active compounds read high
How it was run: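 mec2-1 yeast strain, carrying an alteration in DNA damage repair or cell cycle control, was exposed to compounds; growth inhibition was measured relative to vehicle-treated controls.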

[6] = NCI Yeast Anticancer Drug Screen. Data for the rad14 strain (AID 159);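 also: 0% = growth of vehicle-treated control cultures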; conditions: S. cerevisiae rad14 strain growth inhibition, active compounds read high
How it was run: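 Growth inhibition vs vehicle controls; genetically altered yeast strain (DNA damage repair defect) treated with test compounds.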

[7] = NCI Yeast Anticancer Drug Screen. Data for the sgs1 mgt1 strain (AID 161);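 also: 0% = growth of cultures given vehicle only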; conditions: S. cerevisiae sgs1 mgt1 strain, active compounds read high
How it was run: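 Yeast cells carrying a defined DNA-repair defect were exposed to test compounds. Growth inhibition was measured relative to vehicle-treated controls.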

[8] = NCI Yeast Anticancer Drug Screen. Data for the CLN2oe strain (AID 163);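 also: 0% = growth of vehicle-only control cultures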; conditions: S. cerevisiae CLN2oe strain, active compounds read high
How it was run: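 Yeast cells carrying a defined cell-cycle control alteration were exposed to test compounds. Growth inhibition was scored against vehicle-treated control cultures.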

[9] = NCI Yeast Anticancer Drug Screen. Data for the cln2 rad14 strain (AID 165);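 also: 0% = growth equal to vehicle treated cultures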; conditions: S. cerevisiae cln2 rad14 strain, active compounds read high
How it was run: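 Yeast carrying cln2 and rad14 alterations (cell cycle control and DNA damage repair) were exposed to compounds. Growth inhibition was measured against vehicle-treated controls.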

[10] = NCI Yeast Anticancer Drug Screen. Data for the bub3 strain (AID 167); conditions: S. cerevisiae bub3 mutant strain, active compounds read high
How it was run: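 Readout: yeast growth inhibition, expressed relative to vehicle-only wells. The test organism is a mutant strain from a panel with lesions in DNA repair or checkpoint genes.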

[11] = NCI Yeast Anticancer Drug Screen. Data for the wt2 strain (AID 169);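 also: 0% = growth of vehicle-treated yeast cultures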; conditions: S. cerevisiae wt2 strain growth inhibition, active compounds read high
How it was run: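 Yeast cells were exposed to test compounds, and growth inhibition was measured relative to vehicle-treated controls.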

[12] = NCI Yeast Anticancer Drug Screen. Data for the mlh1 strain (AID 171);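 also: 0% = growth of vehicle-treated control cultures of the same strain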; conditions: S. cerevisiae mlh1 strain growth inhibition, active compounds read high
How it was run: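 Yeast carrying a defined genetic alteration in DNA damage repair or cell cycle control were exposed to test compounds. Growth inhibition was measured relative to vehicle-treated controls.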

[13] = NCI Yeast Anticancer Drug Screen. Data for the sgs1 strain (AID 173);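 also: 0% = growth of vehicle-only control cultures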; conditions: S. cerevisiae sgs1 mutant, active compounds read high
How it was run: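 Yeast mutant strains carrying defined defects in DNA damage repair or cell cycle control were exposed to test compounds. Growth inhibition was scored against vehicle-treated controls.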

[14] = NCI Yeast Anticancer Drug Screen. Data for the mlh1 rad18 strain (AID 175); conditions: S. cerevisiae mlh1 rad18 strain growth inhibition, active compounds read high
How it was run: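 Growth inhibition of the yeast strain was measured after compound exposure and expressed relative to vehicle-treated controls. The strain carries defined defects in DNA damage repair.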

[15] = NCI Yeast Anticancer Drug Screen. Data for the rad18 strain (AID 177); conditions: S. cerevisiae rad18 mutant growth inhibition, active compounds read high
How it was run: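 Yeast carrying a defined DNA damage repair alteration were exposed to compounds. Growth inhibition was expressed relative to vehicle-treated controls.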

[16] = at 5.0 µM (retest, dose inferred, filed as 0.5)
[17] = at 50.0 µM (retest, dose inferred, filed as 5.0)

Measured: growth inhibition

O=[N+]([O-])c1c(/C=N/Nc2ccccc2)oc(-c2ccc3c(c2)OCO3)c1-c1ccc2c(c1)OCO2
active: [1]; at 100.0 µM 88% | [4]; [16] 88% | [4]; [17] 88% | [4]; at 50.0 µM 80.3% | [4]; at 100.0 µM 86% | [5]; at 50.0 µM 88.2% | [5]; at 100.0 µM 81% | [6]; at 100.0 µM 91% | [7]; [16] 87% | [7]; [17] 87% | [7]; at 50.0 µM 83% | [8]; at 100.0 µM 77% | [9]; at 50.0 µM 86.8% | [10]; at 50.0 µM 82.5% | [11]; at 100.0 µM 88% | [12]; at 100.0 µM 73% | [13]; at 100.0 µM 89% | [14]; at 50.0 µM 84.2% | [15]; at 100.0 µM 87%
inactive: [1]; at 1.2 µM 0% | [1]; at 3.7 µM 6% | [1]; at 11.0 µM 20% | [1]; at 33.0 µM 67% | [2]; at 1.2 µM -1% | [2]; at 3.7 µM 0% | [2]; at 11.0 µM -1% | [2]; at 33.0 µM 19% | [2]; at 100.0 µM 62% | [3]; at 1.2 µM -4% | [3]; at 3.7 µM 1% | [3]; at 11.0 µM 11% | [3]; at 33.0 µM 31% | [3]; at 100.0 µM 46% | [4]; at 1.2 µM -1% | [4]; at 3.7 µM 2% | [4]; at 11.0 µM 7% | [4]; at 33.0 µM 56% | [5]; at 1.2 µM 0% | [5]; at 3.7 µM 0% | [5]; [16] 8% | [5]; at 11.0 µM 8% | [5]; at 33.0 µM 37% | [5]; [17] 8% | [6]; at 1.2 µM 0% | [6]; at 3.7 µM -2% | [6]; at 11.0 µM 2% | [6]; at 33.0 µM 20% | [8]; at 1.2 µM -1% | [8]; at 3.7 µM 4% | [8]; at 11.0 µM 9% | [8]; at 33.0 µM 46% | [9]; [16] -17% | [9]; [17] -17% | [10]; at 1.2 µM -9% | [10]; at 3.7 µM -8% | [10]; [16] -21% | [10]; at 11.0 µM 8% | [10]; at 33.0 µM 39% | [10]; [17] -21% | [10]; at 100.0 µM 60% | [11]; at 1.2 µM 0% | [11]; at 3.7 µM 1% | [11]; at 11.0 µM 5% | [11]; at 33.0 µM 44% | [12]; at 1.2 µM -3% | [12]; at 3.7 µM -2% | [12]; at 11.0 µM 3% | [12]; at 33.0 µM 36% | [13]; at 1.2 µM -2% | [13]; at 3.7 µM -2% | [13]; at 11.0 µM 7% | [13]; at 33.0 µM 65% | [14]; [16] 38% | [14]; [17] 38% | [15]; at 1.2 µM -8% | [15]; at 3.7 µM -5% | [15]; at 11.0 µM 8% | [15]; at 33.0 µM 69%
